Tau fluor counter: counter-screen for tau fibril formation inhibitors; tau K18 P301L Alexa594 fluorescence, heparin fibrillization; Potency, µM (top dose mostly 57.7 µM), for inactives: top-dose activity change, negative = decrease; 280,000 tested, 0.93% active; AID 1463; further: potency means the concentration at half of the fitted maximal effect; nearly all actives have a fitted effect of over 55% in size
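Human tau K18 P301L (15 uM unlabeled, 0.24 uM Alexa 594-labeled) in 100 mM sodium acetate pH 7 with 20 uM heparin, 6 hr at 37 C. ThT 30 uM added, 1 hr ambient; Alexa 594 FP and total fluorescence read at 555/632 nm.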
Tau fibril ThT: blocks human tau fibril formation measured by thioflavin T | recombinant tau K18 P301L (four-repeat tau fragment), heparin-induced fibrillization, ThT fluorescence | Potency, µM (doses to about 57.4 µM), without a hit: at the top dose activity, negative = inhibition, most hits filed as inhibitors | 270,000 tested, 2.1% active | AID 1460 | P10636; further: potency means the concentration at half of the fitted maximal effect; nearly all actives have a fitted effect of over 55% in size
Target sequence (P10636 561-689 P618L limits assumed): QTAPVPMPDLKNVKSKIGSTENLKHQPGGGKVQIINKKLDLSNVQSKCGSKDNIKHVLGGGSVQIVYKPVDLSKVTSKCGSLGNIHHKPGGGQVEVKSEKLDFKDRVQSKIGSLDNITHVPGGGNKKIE
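In this qHTS, human K18 P301L tau is incubated with compound and heparin for 6 hr at 37 C, and Thioflavin T fluorescence then reports fibril load.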
Sfp inh: blocks B. subtilis Sfp PPTase activity; Q9F4F7; Biochemical Sfp PPTase activity, qHTS; Potency, µM, without a hit: largest response in the series, negative = inhibition, hits mostly inhibitors; 310,000 tested, 3.5% active; AID 1490;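 further: the enzyme is Sfp with the accession as filed and its product quenches rhodamine fluorescence; potency means the concentration at half of the fitted maximal effect; 0% = enzyme reaction without inhibitor and -100% = no enzyme wells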
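Fluorescence-quenching assay with 15 nM Sfp, 5 uM rhodamine-CoA and 12.5 uM BHQ-2-labelled ybbR peptide in pH 7.6 Hepes/MgCl2 buffer. Enzyme was pre-incubated with compound for 15 min at room temperature. Rate was taken from the 30-min fluorescence change (525/598 nm).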
FBPA coupling cs: inhibits coupling enzyme system, counter-screen for aldolase hits. 290,000 tested, 0.67% active. activity change, negative = inhibition, % at 58.2 µM, hits read low. coupling enzyme system counterscreen, AmpLite Red fluorescence; in the data active means activity change below about -30%
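Fluorescence at 525 nm excitation and 598 nm emission measured inhibition of the coupled detection system without aldolase. Compounds (at 57.5 uM final) were preincubated 10 min at room temperature with coupling enzyme reagent before a 20 min substrate/AmpLite Red step.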
Tau FP inhib: tau fibrillization inhibition (FP); K18 P301L tau heparin fibrillization, Alexa594 FP, 6 h; Potency, µM (top dose mostly 57.7 µM), for inactives: at the top dose activity, negative = inhibition, actives largely listed as inhibitors; 280,000 tested, 0.39% active; P10636; further: potency means the concentration at half of the fitted maximal effect; nearly all actives have a fitted effect of over 55% in size
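Compound effects on tau fibrillization are measured by Alexa 594 fluorescence polarization (ex 555, em 632 nm). K18 P301L tau is used at 15 uM with 0.24 uM labeled tracer, and 20 uM heparin induces aggregation over 6 hr at 37 C.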
The depositor's hits bear a star; ! = a repeat was not active; [ ] = another dose, or the depositor's remark. Sampled rows, rich in hits. Any-hit rate of the full collection: about 5.2%. Unless noted, the call rests on the fitted dose curve; in most records, active means well fitted curve in the direction sought with a large enough effect; inconclusive means small, poorly fitted or top-dose-only effect, or another doubt; inactive means no such curve, though single readings can be large; an effect the other way counts as inactive or inconclusive. Unless noted, on the % scale 0 is the no-effect control and ±100 the full control effect.

Screening Cc1ccnc(Nc2nc(-c3ccccc3)cs2)c1 returned Sfp inh 7% and FBPA coupling cs 1.
For O=C(O)c1ccccc1N/N=C/c1cc(Br)cc(Br)c1O the results were Tau fluor counter inconclusive, Tau fibril ThT 14µM*, Sfp inh -13%, FBPA coupling cs 9 and Tau FP inhib 22%.
Screening O=C(CCN1C(=O)/C(=C/c2ccc(Cl)cc2)SC1=S)Nc1cccc(C(=O)O)c1 returned Sfp inh -1% and FBPA coupling cs 7.
For COc1cc(-c2nnn(CC(=O)Nc3ccc(OC(F)(F)F)cc3)n2)cc(OC)c1OC the results were Tau fluor counter inconclusive, Tau fibril ThT -3% and Tau FP inhib 18µM*.
For Cc1cc2c(cc1C)NC(CC(=O)Nc1ccccc1)C(=O)N2 (stereo not drawn) the results were Tau fluor counter -26%, Tau fibril ThT inconclusive and Tau FP inhib 8%.
For O=S(=O)(c1ccc(C2=CSC3=NCCN23)cc1)N1CCOCC1 the results were Tau fluor counter -4%, Tau fibril ThT -15%, Sfp inh 56µM*, FBPA coupling cs 0 and Tau FP inhib -14%.
`CCCCN(C)S(=O)(=O)c1cc(-c2nnc3c4ccccc4c(C)nn23)ccc1C` gave Tau fluor counter 7%, Tau fibril ThT -12% and Tau FP inhib 3%.
For N[C@H](C(=O)O)c1cccc(O)c1 the results were Tau fluor counter -1%, Tau fibril ThT inconclusive, Sfp inh 45µM*!, FBPA coupling cs 2 and Tau FP inhib inconclusive.
`COc1ccccc1NC(=O)CSc1nnc(-c2nonc2NC(C)=O)n1-c1ccccc1` gave Tau fluor counter -12%, Tau fibril ThT 0% and Tau FP inhib 8%.
CC1(C)CC(=O)C2=C(C1)Nc1[nH]c(=S)[nH]c(=O)c1C2c1ccccc1 (stereo not drawn) was read as Tau fluor counter -2%, Tau fibril ThT -16%, Sfp inh 28µM*, FBPA coupling cs 0 and Tau FP inhib -3%.
C=CCn1c(C)nc2ccccc2c1=O was read as Tau fluor counter -7%, Tau fibril ThT -1%, Sfp inh -2%, FBPA coupling cs 3 and Tau FP inhib -7%.
Screening COc1ccc(-c2cc(C)no2)cc1S(=O)(=O)N1CCOc2ccccc21 returned Tau fluor counter inconclusive, Tau fibril ThT -1%, Sfp inh 34%, FBPA coupling cs -1 and Tau FP inhib -14%.
`CCCCOn1c(C)c(C(C)=O)c2c3no[n+]([O-])c3ccc21` gave Tau fluor counter -8%, Tau fibril ThT -7%, Sfp inh 25%, FBPA coupling cs 7 and Tau FP inhib 4%.
`Cc1coc2c1C(=O)C(=O)c1c-2ccc2c(C)cccc12` gave Tau fluor counter -28%, Tau fibril ThT 2µM*, Sfp inh -4%, FBPA coupling cs -55* and Tau FP inhib inconclusive.
`COc1cc2nc(N3CCN(C(=O)[C@@H]4COc5ccccc5O4)CC3)nc(N)c2cc1OC` gave Sfp inh 45% and FBPA coupling cs -1.
For O=C1C=CC2(OCCCO2)C(Br)=C1CO the results were Tau fluor counter -10%, Tau fibril ThT 16µM*, Sfp inh -2%, FBPA coupling cs 1 and Tau FP inhib inconclusive.
For Cc1ccc(-n2c(C)cc(/C([O-])=C(/C(=S)Nc3ccc(F)c(Cl)c3)[n+]3ccccc3)c2C)cc1 the results were Tau fluor counter -26%, Tau fibril ThT inconclusive, Sfp inh 56µM*, FBPA coupling cs -11 and Tau FP inhib -1%.
For CC1=Nc2ccccc2/C1=C\c1nc(-c2ccccc2)oc1O the results were Tau fluor counter 7.9µM*[quencher], Tau fibril ThT 5µM*, Sfp inh -4%, FBPA coupling cs -10 and Tau FP inhib inconclusive.
Cc1ccc2nc(-c3ccc4c(c3)OCCO4)cn2c1 was read as Tau fluor counter -8%, Tau fibril ThT inconclusive, Sfp inh 13%, FBPA coupling cs -27 and Tau FP inhib -1%.
Screening CN(Cc1ccccc1)S(=O)(=O)c1ccc(NC(=O)c2cc(=O)c3ccccc3o2)cc1 returned Tau fluor counter inconclusive, Tau fibril ThT 4% and Tau FP inhib inconclusive.
`O=C(NCc1ccco1)c1ccc2c(c1)C(=O)c1ccccc1-2` gave Tau fluor counter -29%, Tau fibril ThT 13µM*, Sfp inh 11µM*, FBPA coupling cs 0 and Tau FP inhib inconclusive.
For CC(/C=C/c1ccco1)=N\NC(=O)c1cc(C)[nH]n1 the results were Tau fluor counter -12%, Tau fibril ThT inconclusive, Sfp inh 18µM*, FBPA coupling cs -9 and Tau FP inhib -14%.
O=C(NCc1ccco1)C1CC(c2c(Cl)cccc2Cl)=NO1 (stereo not drawn) was read as Tau fluor counter -9%, Tau fibril ThT inconclusive, Sfp inh 79µM*, FBPA coupling cs 0 and Tau FP inhib -3%.
Cc1nc(N2CCC(C)CC2)c2c(C)c(C(=O)Nc3cccc(C(F)(F)F)c3)sc2n1 was read as Tau fluor counter -22%, Tau fibril ThT 2%, Sfp inh 22%, FBPA coupling cs -5 and Tau FP inhib -8%.
For Cc1cccc(C(=O)N/C(=C\c2ccco2)C(=O)N2CCCCCC2)c1 the results were Sfp inh 3% and FBPA coupling cs 2.
For O=C(CCCN1C(=O)CCC1=O)Nc1ccc(Br)cc1F the results were Tau fluor counter -15%, Tau fibril ThT -20%, Sfp inh 12%, FBPA coupling cs -2 and Tau FP inhib -12%.
For Cn1cc(C=C2C(=O)Nc3cccnc32)c2ccccc21 the results were Tau fluor counter inconclusive, Tau fibril ThT 10µM*, Sfp inh inconclusive, FBPA coupling cs -10 and Tau FP inhib 7%.
For COc1cc(CN2CCCC(C(=O)c3ccc4c5c(cccc35)CC4)C2)cc(OC)c1O (stereo not drawn) the results were Tau fluor counter inconclusive, Tau fibril ThT 28µM*, Sfp inh -14%, FBPA coupling cs -39* and Tau FP inhib inconclusive.
